The source made the active and inactive calls. How the calls were made is not given here.
Potency means the concentration at half of the fitted maximal effect.

This test has as its system HIV-1 nucleocapsid protein NCp7 (binding to TG oligonucleotide). As to the kind of experiment: HIV Nucleocapsid (AID 346).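 Further: potency is for inhibitors that block NC binding and lower polarization.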 To be noted: HIV-1 NC / fluorescein-TGTGTGTG probe, fluorescence polarization. An outline of the steps:
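Reagents dispensed (10 nM TG4xF, 100 nM HIV-1 NC), plates spun, compounds pin-transferred, then incubated 1 hr at room temperature before FP imaging. Buffer: Hepes pH 7.5, 250mM NaCl, 1uM ZnCl2, 100 uM TCEP, 5 mM 2-mercaptoethanol.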
(Polarisation of emitted light reports the rotation of a fluorescent probe.)
As to `Cc1noc(C)c1C(=O)N1CCC2(CC1)CN(c1cccc(-c3ccccc3)c1)C2`, the Potency is > 20 µM (inactive).
Consider `COc1ccc(-c2nc3cnc(N(C)C)nc3n(CCC#N)c2=O)cc1`, for which the Potency was > 20 µM (inactive).
The value for `COc1cccc(Cn2c(=O)c(-c3cn(C)c4ccccc34)nc3cnc(OC)nc32)c1` was > 20 µM (inactive); that for `Cn1cc(-c2nc3cncnc3n(-c3ccccc3)c2=O)c2ccccc21` was 4.43 µM (active); that for `O=C(c1ccncc1)N1CCC2(CCCN(c3ccc(-c4ccccc4)cc3)C2)CC1` was > 20 µM (inactive).
In the case of `N#Cc1ccc(CN2CC[C@@]3(CCCN(C(=O)c4cccc(F)c4)C3)C2)cc1`, the Potency is > 20 µM (inactive).
For the compound `O=C(c1ccco1)N1CCC2(CC1)CCN(c1cccc(-c3ccccc3)c1)CC2`, the Potency was > 20 µM (inactive).
As to `COc1ccc2[nH]cc(CCNc3ncnc4ccc(-c5ccc(C(=O)N(C)C)cc5)cc34)c2c1`, the Potency is > 20 µM (inactive).
In the case of `COc1ccc(C(=O)N2CCC3(CCCN(C(=O)Nc4cccc(C#N)c4)C3)CC2)cc1` it was > 20 µM (inactive).
In the case of `CN(C)c1ccc(-c2nc(N3CCNCC3)c3ccccc3n2)cc1` it was > 20 µM (inactive); in that of `Cc1cccc(CNc2cc(-c3cccc(NS(C)(=O)=O)c3)ncn2)c1`, > 20 µM (inactive); in that of `CC(=O)N1CCC2(CC1)CCN(C(=O)Nc1cccc(C#N)c1)CC2`, > 20 µM (inactive).
In the case of `COc1ccc(-n2c(=O)c(C)nc3cnc(N(C)C)nc32)cc1` it was > 20 µM (inactive); in that of `COc1cccc(Cn2c(=O)c(-c3ccc(F)cc3)nc3cnc(N(C)C)nc32)c1`, > 20 µM (inactive); in that of `O=C(Nc1ccccc1)N1CCC2(CC1)CCN(C(=O)c1cccc(F)c1)CC2`, > 20 µM (inactive).
For `COc1cccc(-c2ccc3ncnc(NC4CC4)c3c2)c1`, the Potency was > 20 µM (inactive).
The value for `CN(C)C(=O)c1ccc(-c2ccc3ncnc(N4CCC(C(=O)O)CC4)c3c2)cc1` was > 20 µM (inactive); that for `COc1ccccc1CNc1ncncc1-c1cccc(C#N)c1` was > 20 µM (inactive).
With `Cc1ccccc1-c1nc(NC2CCNCC2)c2ccccc2n1`, the Potency is > 20 µM (inactive).
In the case of `O=C(Oc1ccccc1)N1CCC2(CC1)CCN(c1ncccn1)CC2`, the Potency is > 20 µM (inactive).
The value for `COc1cccc(-c2cc(NCc3ccccc3)ncn2)c1` was > 20 µM (inactive).
`COc1cccc(-c2cc(NCc3cccnc3)ncn2)c1`: the Potency was > 20 µM (inactive).
Take `O=c1c(CCc2ccccc2)nc2cnc(N3CCOCC3)nc2n1CCc1ccccc1`: the Potency was > 20 µM (inactive).
As for `Cc1noc(C)c1-c1nc(NCCN2CCOCC2)c2ccccc2n1`, the Potency is > 20 µM (inactive).
In the case of `O=C(c1cccc(F)c1)N1CCC2(CCCN(c3ncccn3)C2)CC1` it was > 20 µM (inactive).
The value for `CN(C)C(=O)c1ccc(-c2ccc3ncnc(NCCN4CCOCC4)c3c2)cc1` was > 20 µM (inactive); that for `CCNc1ncc2nc(-c3cccc(C#N)c3)c(=O)n(C)c2n1` was > 20 µM (inactive).
`CCNc1ncc2nc(-c3cc(F)cc(F)c3)c(=O)n(-c3ccccc3)c2n1`: the Potency was > 4 µM (inactive).
In the case of `COc1ncc2ncc(=O)n(CCc3ccccc3)c2n1` it was > 20 µM (inactive).
The value for `COc1cccc(-c2ccc3ncnc(NCCc4c[nH]c5ccc(OC)cc45)c3c2)c1` was > 20 µM (inactive).
The value for `Cn1cccc1C(=O)N1CCC2(CC1)CN(C(=O)Nc1cccc(C#N)c1)C2` was > 20 µM (inactive); that for `COc1ccc(-n2c(=O)c(-c3cn(C)c4ccccc34)nc3cnc(N4CCNCC4)nc32)cc1` was > 4 µM (inactive); that for `COc1cccc(-c2cc(NCc3cnc(C)cn3)ncn2)c1` was > 20 µM (inactive).
With `CNc1ncnc2ccc(-c3ccccc3OC)cc12`, the Potency was > 20 µM (inactive).
In the case of `CN(Cc1ccco1)c1ncncc1-c1ccccc1C(F)(F)F` it was > 20 µM (inactive); in that of `Cc1noc(C)c1-c1nc(N(C)C)c2ccccc2n1`, > 20 µM (inactive); in that of `N#CCCn1c(=O)c(-c2ccc(Cl)cc2)nc2cnc(Nc3ccccc3)nc21`, > 20 µM (inactive).
On to `CN1CCN(c2ncc3nc(-c4cccc(C#N)c4)c(=O)n(CCC#N)c3n2)CC1`, for which the Potency is > 20 µM (inactive).
In the case of `COc1ccccc1CN1CCCC2(CCN(S(C)(=O)=O)CC2)C1`, the Potency is > 20 µM (inactive).
For `CC(=O)N1CCC[C@@]2(CCN(c3ccncc3)C2)C1`, the Potency is > 20 µM (inactive).

The record behind these values is PubChem BioAssay (NCATS).
